Laboratory results from ChEMBL document CHEMBL3988442, “University of Dundee, Small-Polar-MMV Screening Library” (2021).
The whole screen tested about 67,000 compounds, of which about 300 (0.45%) showed an effect of 50% or more. What follows is part of a selection rich in strong results, with near analogues and random picks from the rest.

The compounds below were run against Polyketide synthase Pks13 (Mycobacterium tuberculosis (strain ATCC 25618 / H37Rv)) (UniProt I6X8D2) (assay: Mycobacterium tuberculosis Polyketide synthase 13 Thioesterase (PKS13)). Conditions: 30 µM.
Assay type: functional
Design: scale not given: in the data most compounds retested in dose-response had high values

Chain of Polyketide synthase Pks13 (Mycobacterium tuberculosis (strain ATCC 25618 / H37Rv)) (I6X8D2 whole entry): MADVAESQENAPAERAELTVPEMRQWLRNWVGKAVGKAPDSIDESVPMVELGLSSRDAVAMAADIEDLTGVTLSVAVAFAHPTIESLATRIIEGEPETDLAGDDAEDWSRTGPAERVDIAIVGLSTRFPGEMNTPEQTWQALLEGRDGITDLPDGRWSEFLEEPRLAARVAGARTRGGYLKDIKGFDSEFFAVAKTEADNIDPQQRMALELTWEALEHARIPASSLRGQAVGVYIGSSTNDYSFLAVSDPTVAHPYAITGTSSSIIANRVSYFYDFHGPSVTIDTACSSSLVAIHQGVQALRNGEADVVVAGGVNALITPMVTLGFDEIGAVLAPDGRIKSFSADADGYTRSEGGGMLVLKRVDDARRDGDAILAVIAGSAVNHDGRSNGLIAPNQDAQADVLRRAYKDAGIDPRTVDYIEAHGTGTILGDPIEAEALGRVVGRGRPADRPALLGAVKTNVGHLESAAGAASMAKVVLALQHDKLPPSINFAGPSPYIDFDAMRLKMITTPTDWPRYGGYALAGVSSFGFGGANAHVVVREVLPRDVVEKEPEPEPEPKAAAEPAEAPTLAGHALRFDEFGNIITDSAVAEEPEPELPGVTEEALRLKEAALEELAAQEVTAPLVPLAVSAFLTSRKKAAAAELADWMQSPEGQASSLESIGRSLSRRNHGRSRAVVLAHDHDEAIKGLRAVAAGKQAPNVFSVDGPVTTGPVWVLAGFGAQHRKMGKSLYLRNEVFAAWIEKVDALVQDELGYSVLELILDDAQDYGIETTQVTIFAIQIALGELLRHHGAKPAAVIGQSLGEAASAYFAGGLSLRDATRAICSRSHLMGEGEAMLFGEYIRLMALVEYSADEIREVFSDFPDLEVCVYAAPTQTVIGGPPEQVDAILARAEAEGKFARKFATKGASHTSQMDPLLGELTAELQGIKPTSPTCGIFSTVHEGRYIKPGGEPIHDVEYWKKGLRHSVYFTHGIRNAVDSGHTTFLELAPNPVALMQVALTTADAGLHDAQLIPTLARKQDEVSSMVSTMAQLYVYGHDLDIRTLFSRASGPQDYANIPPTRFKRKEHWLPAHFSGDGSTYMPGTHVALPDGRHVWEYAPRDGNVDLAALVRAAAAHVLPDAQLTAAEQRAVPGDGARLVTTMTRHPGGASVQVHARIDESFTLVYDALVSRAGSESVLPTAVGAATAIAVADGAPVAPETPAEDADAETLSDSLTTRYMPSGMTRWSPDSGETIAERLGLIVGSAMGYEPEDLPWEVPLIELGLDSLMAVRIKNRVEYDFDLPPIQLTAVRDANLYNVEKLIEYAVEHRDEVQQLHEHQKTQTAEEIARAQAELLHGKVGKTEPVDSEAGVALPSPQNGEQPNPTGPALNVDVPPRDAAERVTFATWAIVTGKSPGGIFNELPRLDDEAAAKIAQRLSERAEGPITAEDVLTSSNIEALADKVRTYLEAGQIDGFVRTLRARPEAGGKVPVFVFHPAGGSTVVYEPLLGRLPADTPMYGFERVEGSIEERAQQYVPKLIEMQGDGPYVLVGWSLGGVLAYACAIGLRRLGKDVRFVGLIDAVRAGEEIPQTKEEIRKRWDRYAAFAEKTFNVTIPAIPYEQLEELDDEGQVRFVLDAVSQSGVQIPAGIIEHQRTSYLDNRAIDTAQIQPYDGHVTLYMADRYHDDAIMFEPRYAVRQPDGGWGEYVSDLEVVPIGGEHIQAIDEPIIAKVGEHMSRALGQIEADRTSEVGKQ

Row | Compound | Percent Effect
1 | CN(C)S(=O)(=O)c1ccc(-c2nc(C#N)c(NC(C)(C)C)o2)o1 | -2.58%
2 | Cc1cccc(CN2C(=O)C[C@H]3[C@@H]2CCN3Cc2ccco2)n1 | -23.1%
3 | Cc1csc2ncc(-c3ccnc(N4CCCN(C)CC4)n3)c(=O)n12 | 37.9%
4 | Cn1ccnc1CN1CCN(Cc2ccncc2)[C@@H]2CS(=O)(=O)C[C@@H]21 | -14%
5 | O=C(CSc1ccccn1)N1CCN(CCO)[C@@H]2CS(=O)(=O)C[C@@H]21 | 0.423%
6 | Cc1cc(S(=O)(=O)Nc2cccc(-n3cccc3)c2)sc1C(=O)O | 74%
7 | Clc1ccc(-c2nnc([C@H]3CCN(C4CCCCC4)C3)o2)cc1 | -3.49%
8 | c1cnc(NC[C@H]2OC[C@@H]3CCN(Cc4cccnc4)C[C@@H]32)nc1 | -692%
9 | COCc1nc(C(=O)N2CCCC2c2ccncc2)cs1 (stereo unspecified) | -19.5%
10 | CN(CC(N)=O)C(=O)c1cnc(-c2ccc(Cl)s2)s1 | -171%
11 | Cc1nc(-c2ccc(Cl)s2)sc1C(=O)NCCS(N)(=O)=O | 54%
12 | CS(=O)(=O)NC[C@H]1OC[C@@H]2CN(Cc3cccnc3)CC[C@@H]21 | 7.73%
13 | CN(C)C(=O)c1cc2c(nc1NCC1CC1)CCNCC2 | -20.1%
14 | CCCN1CCN(C(=O)c2ccnc(N)c2)[C@H]2CS(=O)(=O)C[C@H]21 | -5.18%
15 | O=C([C@@H]1COC[C@H]2CN(C3CCOCC3)C[C@H]21)N1CCCCO1 | 3.42%
16 | COc1cnc(N2CCN(C)CC2)nc1-c1ccnn1C | 68%
17 | CC(C)Cc1nc(CN2CCc3onc(-c4cccc(F)c4)c3C2)no1 | 3.75%
18 | Cc1cccc(OCc2ccc(C(=O)N3N=CCC3(O)C(F)(F)F)o2)c1 (stereo unspecified) | 45.3%
19 | CN(C)CC(=O)N1Cc2nc(C(=O)NCc3ccccc3)oc2C1 | 72.3%
20 | Cn1cc(Br)c(C(=O)NCCCn2cc(Br)cn2)n1 | 27.2%
21 | O=c1ccc2c(n1Cc1ccncc1)CCN(Cc1ccoc1)CC2 | 6.04%
22 | CN1CCCC[C@@H]2[C@H]1[C@@H](c1ccccc1)CCN2C(=O)c1ccccc1 | -32%
23 | Cc1cc2c(N)nc(=O)n(CC(=O)Nc3ccccc3)c2s1 | 61%

Row | Compound | Percent Effect
24 | CC1(C)Cc2ccccc2-c2nc(NCCO)[nH]c(=O)c21 | 88.1%
25 | Cn1cc(C2CCCN2C(=O)Cn2c(=O)oc3ccccc32)cn1 (stereo unspecified) | -24.9%
26 | CC(=O)N1N=C(c2ccco2)OC1C(=O)NCCc1ccc(O)cc1 (stereo unspecified) | 8.81%
27 | COCCN1C[C@H]2CN(C(=O)c3ccc4c(c3)OCO4)CCN2C1=O | 8.89%
28 | Cc1cc(CN(C)C(=O)c2ccc(N(C)C)nc2)no1 | -10.8%
29 | CC(=O)N1CCCN(C(=O)NC(C)c2csc3ccccc23)CC1 (stereo unspecified) | -15.4%
30 | CC(=O)N1C[C@@H](c2ccsc2)[C@@H]2CN(Cc3ccccc3Cl)CC[C@@H]21 | 9.76%
31 | CC(Nc1cnn(C)c(=O)c1Cl)c1ccc(F)cc1 (stereo unspecified) | -8.28%
32 | COc1ccc(C(=O)Nc2cccc(SC)c2)c(OC)n1 | -19.8%
33 | CCc1[nH]c2c(CNc3nc(C)cc(NC)n3)cc(C)cc2c1C | 146%
34 | CN(Cc1noc(C(C)(C)C)n1)Cc1ccccc1N1CCCCC1 | 1.5%
35 | O=C1OCCN1CC(=O)N1C[C@H]2CC[C@@H]1CN(C(=O)c1ccccn1)C2 | -14.6%
36 | Cn1cncc1-c1nnc([C@H]2CCN(Cc3ncc[nH]3)C2)o1 | 61%
37 | CN(C)[C@H]1C[C@@H](Cc2cc(CO)on2)C1(C)C | -32.8%
38 | CCC(CNc1ncnc2oc(C)nc12)Cc1ccccc1 (stereo unspecified) | -13.8%
39 | Cc1ccccc1CN1C[C@@H]2OCC(=O)N(CC(N)=O)[C@@H]2C1 | -35.3%
40 | c1cc(CN2C[C@@H]3OCCN(CC4CCCO4)[C@@H]3C2)cs1 (stereo partly specified) | -16.8%
41 | CNc1cc(C)nc(NCc2cc(C)cc3c(C)c(C)[nH]c23)n1 | 13%
42 | NC(=O)N1CCCC(C(=O)N2CCN(c3nsc4ccccc34)CC2)C1 (stereo unspecified) | -37.1%
43 | CN(C)C(=O)c1nc(-c2ccc(S(C)(=O)=O)cc2)c2ccccn12 | 48.7%
44 | CC(C)c1cc(CN2CCC(N)CC2)no1 | 11.6%
45 | CNCCNc1ccc(-c2nc(-c3cccc(OC)c3OC)no2)cn1 | -36.1%
46 | Cc1nn(C)cc1C1=NS(=O)(=O)N(C)C(C(=O)Nc2ccc(Br)cc2)=C1 | 57.7%

Row | Compound | Percent Effect
47 | COCCCN1CCC(CNc2nccc(-c3cnn(C)c3)n2)C1 (stereo unspecified) | -31.5%
48 | CC(C)C(=O)N1C[C@H]2CCCN[C@H]2C1 | -32.8%
49 | Cc1nn(C)cc1-c1ccnc(N(C)Cc2cnn(C)c2)n1 | -7.71%
50 | O=C([C@H]1CC[C@@H]2[C@@H](CCN2c2ncccn2)O1)N1CCCCO1 | 4.55%
51 | COc1ccc(NC(=O)Cn2c(=O)nc(N)c3cc(C)sc32)cc1 | -1.59%
52 | Cn1ccc(C(=O)NCc2cccc(Cn3ccnc3)c2)cc1=O | -52%
53 | CC1(C)OCC(CNC(=O)c2cnn(-c3ccc(Cl)cc3)c2N)O1 (stereo unspecified) | -15.3%
54 | Cc1ccc(N2CC[C@H]3C[C@H](C(=O)NCc4ccco4)O[C@@H]3C2)cc1 | -20.4%
55 | CC(NC(=O)NCC(C)(C)C(N)=O)c1nc(-c2ccccc2)cs1 (stereo unspecified) | 55.9%
56 | CCOc1c(Cl)cc(/C=C/c2ncc(C(=O)O)s2)cc1OC | 23.8%
57 | Cc1ccoc1C(=O)N1C[C@@H]2[C@@H](C1)OCC(=O)N2Cc1cccnc1 | -9.46%
58 | Cc1ccc([C@]2(O)CC[C@H]3CN(Cc4cccc(Cl)c4Cl)C[C@H]32)nc1 | -77.5%
59 | CN(Cc1cncnc1)[C@@H]1CN(Cc2ccco2)C[C@@H]2CCCO[C@@H]21 | -4.7%
60 | Cc1nccn1CC1CCCN1CCCc1nc(-c2cccs2)no1 (stereo unspecified) | -4.96%
61 | CCc1nnc(CN2CCOC(Cn3cc(C)cn3)C2)o1 (stereo unspecified) | 52.7%
62 | CCn1cc(-c2cc(C(F)F)n3nc(CCC(=O)O)nc3n2)cn1 | 32.3%
63 | Cc1ccc(C(=O)N2CCC3(CC2)c2ccccc2[C@@H](N)[C@@H]3O)c(=O)[nH]1 | 70%
64 | O=C(NC1CCC1)[C@H]1C[C@@H]2CN(C(=O)Nc3ccc(F)cc3)C[C@H]1O2 | 5.75%
65 | Nc1nccnc1CC1CCCN(Cc2c[nH]c3ccccc23)C1 (stereo unspecified) | 15.3%
66 | Cc1cc(C)nc(N2CC[C@@]3(O)CCN(S(=O)(=O)N(C)C)C[C@H]3C2)n1 | -22.2%
67 | COCCN1C[C@H]2CC[C@@H]1CN(CC(=O)Nc1ccn(C)n1)C2 | -11.6%
68 | COc1cccc(-c2noc(-c3ccc(NCC(C)C)nc3)n2)c1OC | 66%
69 | CNC(=O)[C@@]12CCO[C@@H]1CCN(S(=O)(=O)c1ccccc1F)C2 | 16.9%

Row | Compound | Percent Effect
70 | O=C(C[C@H]1[C@H]2CN(C(=O)CO)C[C@@H]12)Nc1cccnc1 | -10.3%
71 | Cc1cnc(C(=O)N2C[C@H]3CN(Cc4cccnc4)C[C@H]3C2)cn1 | -17.6%
72 | COc1ccc2nc(C3CC3)cc(C(=O)NCC(=O)N(C)C)c2c1 | -13.4%
73 | Cn1cc(-c2ncc3c(c2C(=O)O)CCN(CC2CCOC2)C3)cn1 (stereo unspecified) | 111%
74 | Cc1cnn(CC2CCCN2Cc2cc(=O)n3cccc(C)c3n2)c1 (stereo unspecified) | -5.2%
75 | COc1ncccc1CN1C[C@@H]2COC[C@]2(CNS(C)(=O)=O)C1 | 1.01%
76 | CNC(=O)COc1ccc(CNc2cncc(-n3cccn3)n2)cc1 | 70.7%
77 | Cc1nc(C)n(C2CCCN(C(=O)c3nc(C)n4ccccc34)C2)n1 (stereo unspecified) | 93.6%
78 | Cc1nc(-c2ccc(Cl)s2)sc1C(=O)NC(C)(C)C(N)=O | 59.7%
79 | CC(=O)N1CCS(=O)(=O)[C@@H]2CCN(CC(C)C)CC[C@@H]21 | -16.8%
80 | CCCn1nnc(NCc2ccc(-c3ccc(Br)cc3)o2)n1 | 50.3%
81 | N#CCCCS(=O)(=O)N1CCC(CSc2ccccc2)C1 (stereo unspecified) | -31.5%
82 | CC(C)n1cnc(-c2nc(C(=O)NC3CC3)c3ccccn23)c1 | 22.1%
83 | Oc1cccc(CN2C[C@H]3CC[C@@H]2CN(Cc2ccc(F)cc2)C3)c1 | -36.6%
84 | CCS(=O)(=O)N1CC[C@H]2OCC[C@@]2(c2nnc(C)o2)C1 | -32.8%
85 | COc1cccc(-c2cc(NCCO)nc3[nH]ccc23)n1 | 7.17%
86 | CS(=O)(=O)NC[C@]12COC[C@H]1CN(C(=O)CCc1ccccc1)C2 | -0.91%
87 | CNc1cncc(C2CCCN2C(=O)Cn2c(=O)oc3ccccc32)n1 (stereo unspecified) | 130%
88 | O=C([C@H]1COC[C@H]2CN(C3CCCC3)C[C@H]21)N1CCCCO1 | -0.965%
89 | O=C(NC[C@@H]1C[C@@H]2CN(C(=O)CO)C[C@H]2O1)c1ccsc1 | -53.3%
90 | Cc1nnc(N2C[C@H](OCCCn3cccn3)[C@H]3OCCC[C@H]32)s1 | -20.4%
91 | Cc1cccc(-n2nnnc2C(C)(C)Nc2ccccc2C)c1 | 71.2%
92 | COc1ccsc1C(=O)Nc1cc(Cl)c(=O)n(C)c1 | -16.3%

Row | Compound | Percent Effect
93 | O=c1ccc2c(n1CC1CCOCC1)CCN(Cc1ccoc1)CC2 | 52.6%
94 | Cc1cc(NCc2cccc(C#N)c2)ccc1C(N)=O | -10.5%
95 | COCCCN1CCN([C@@H]2c3ccccc3C3(CCNCC3)[C@H]2O)CC1 | -9.22%
96 | CC(C)CN1C(=O)CO[C@@H]2CN(C(=O)NC(C)C)C[C@H]21 | -42.5%
97 | CCOCC(=O)N1C[C@@H]2CC[C@H](C1)N(Cc1ccccn1)C2=O | -4.9%
98 | CCOc1ccc2nc(CN3CCC(CN)C3)ccc2c1 (stereo unspecified) | -11.4%
99 | CCc1ccc(CN2C[C@H](OC)[C@H]3COC[C@H]32)o1 | -5.96%
100 | CN1C(=O)[C@H]2CC[C@@H]1CN(c1ncnc3ccsc13)C2 | 38.1%
101 | O=C(CC1CCCC1)N1C[C@H](OCc2ccncc2)[C@H]2OCCC[C@H]21 | -0.106%
102 | Cc1cccc(CNc2cncc(-n3cccn3)n2)c1 | -60.2%
103 | CC1=CC[C@@H]2CN(C(=O)c3ccc(-c4cc[nH]n4)cc3)C[C@@H]2C1 | -21.5%
104 | Cc1ccc(-c2nnc([C@H]3CCN(C4CCC4)C3)o2)cc1 | 11.8%
105 | CNC(=O)CN1CC[C@H]2CN(C(=O)c3cccc(C)c3)C[C@H]2C1 | -11%
106 | CC(NC(=O)N1CCC(CC(N)=O)CC1)c1csc2ccccc12 (stereo unspecified) | -11.9%
107 | Cc1cccc(CN2C[C@@H]3CN(C(=O)c4ccco4)C[C@@H]3C2=O)c1 | -32.5%
108 | CCc1nc2n(n1)CC(NCc1cnc(-c3ccccc3)nc1)CC2 (stereo unspecified) | -15%
109 | CN(C)CCNC(=O)[C@H]1C[C@H]2CN(c3ncccn3)C[C@H]2N1C | -18.5%
110 | CO[C@@H]1CC[C@@H](N(C)C(=O)c2cn3cc(C)ccc3n2)[C@H]1O | -0.591%
111 | COC(=O)c1sc2cccc(F)c2c1CNC(=O)C1CCOC1 (stereo unspecified) | 68.2%
